# From PubChem
# Rows were chosen to be rich in hits. Some 0.87% of all compounds tested hit in one or more screens of this group.
# EPAC1 ag – activates human EPAC1 exchange factor. EPAC1 agonist qHTS, biochemical assay; response scale: 100% = response to 6.5 mM cAMP. Potency, µM (titrated, usually from 154 µM), for inactives: at the highest dose activation, hits mostly activators. hit rate 0.073% among 360,000; also: potency is read from the fitted curve at half-maximal effect; nearly all actives have a fitted effect of over 60% in size
#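 Read-out is the fluorescence drop as BODIPY-GDP leaves Rap1B (480 nm excitation, 540 nm emission), recorded every 5 minutes over 30 minutes. Reactions held 100 nM EPAC1, 250 nM Rap1B–BODIPY-GDP and 50 uM GDP, with 6.5 mM cAMP setting full activation.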
# USP1 inh – blocks the human USP1/UAF1 deubiquitinase complex. O94782. recombinant USP1/UAF1, Ub-Rhodamine cleavage fluorescence. Potency, µM (titrated, usually from 57.1 µM), inactives show at the top dose activity change, negative = inhibition, most hits filed as inhibitors. hit rate 0.23% among 390,000; also: potency is read from the fitted curve at half-maximal effect; % is scaled to controls: 0 for no effect and ±100 for the full control effect; nearly all actives have a fitted effect of over 60% in size
#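 USP1/UAF1 complex at 1 nM was preincubated with compound for 15 min at room temperature, then Ub-Rho substrate (150nM final) was added. Fluorescence (480/540 nm) was read kinetically, 6 reads every 60 seconds.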
# EPAC1 antag – blocks human EPAC1 exchange factor. hit rate 0.14% among 360,000. Potency, µM (highest dose often 115 µM), without a hit: at the top dose activity change, negative = inhibition, actives largely listed as inhibitors. EPAC1 GEF assay, Rap1b-BODIPY-GDP exchange fluorescence. O95398;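 also: potency is read from the fitted curve at half-maximal effect; plate controls were vehicle for no effect and positive control for full effect; nearly all actives have a fitted effect of over 50% in size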
# FBPA coupling cs – inhibits coupling enzyme system, counter-screen for aldolase hits | coupling enzyme system counterscreen, AmpLite Red fluorescence | activity change, negative = inhibition, % at 58.2 µM, hits read low | hit rate 0.67% among 290,000; in the data active = activity change below about -30%; also: % is scaled to controls: 0 for no effect and ±100 for the full control effect
#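 First, compound is pin-transferred into glyceraldehyde-3-phosphate coupling-enzyme reagent at 57.5 uM final and held 10 min at RT. Next, substrate, coupling system and AmpLite Red are added. After 20 min RT, fluorescence (525/598 nm) is read.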
# EPAC2 agonist – agonists of human EPAC2 (RAPGEF4); EPAC2 activation, biochemical qHTS; response scale: 100% = 6.5 mM cAMP response; Q8WZA2; Potency, µM (series often up to 154 µM), without a hit: top-dose activation, usual class: activators; hit rate 0.079% among 360,000; also: potency is read from the fitted curve at half-maximal effect; nearly all actives have a fitted effect of over 50% in size
#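 Guanine nucleotide exchange by EPAC2 is measured as reduced fluorescence of BODIPY-GDP once it is released from 250 nM Rap1B. Plates are read kinetically for 30 min at room temperature; results are scaled to 6.5 mM cAMP.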
# EPAC2 antagonist – blocks human EPAC2 exchange factor; EPAC2 GEF exchange of Rap1B-BODIPY-GDP, fluorescence; Q8WZA2; Potency, µM (doses to about 114 µM), inactives show at the top dose activity, negative = inhibition, usual class: inhibitors; hit rate 0.18% among 360,000; also: potency is read from the fitted curve at half-maximal effect; % is scaled to controls: 0 for no effect and ±100 for the full control effect; nearly all actives have a fitted effect of over 45% in size
# * = called active by the depositor; ? = inconclusive; nt = not tested or not shown; ! = a repeat was not active; [ ] = remark or other dose. Unless noted, calls follow the shape of the dose curve; as a rule, active = well fitted curve in the direction sought with a large enough effect; inconclusive = small, poorly fitted or top-dose-only effect, or another doubt; inactive = no such curve, though single readings can be large; an effect the other way counts as inactive or inconclusive.
SMILES,EPAC1 ag,USP1 inh,EPAC1 antag,FBPA coupling cs,EPAC2 agonist,EPAC2 antagonist
CCN(CC(=O)NCc1ccc(F)cc1)C(=O)/C=C/c1ccco1,-16%,-14%,-1%,-40*,2%,7%
COc1cccc(OCCOc2ccc(/C=C3\C(=N)N4N=C(S(C)(=O)=O)SC4=NC3=O)cc2OC)c1,1%,-21%,71µM*,10,4%,-3%
O=C(O)c1cccc2cccc(-c3c4ccc(=O)c(O)c-4oc4c(O)c(O)ccc34)c12,12%,?,32µM*,nt,-4%,-28%
COc1ccc(CN2C=C3C(=O)C(C)(OC(=O)C4CCCC4)C(=O)C=C3C=C2c2ccsc2)cc1 (stereo not given),14%,-16%,-18%,-4,8%,0%
O=C(O)c1ccccc1C(=O)Nc1nccs1,6%,-8%,0%,0,5%,-1%[57.1 µM]
O=Cc1c(-c2ccccc2)nc2ccccn12,7%,-16%,-9%,0,2%,0%
OCCCCNc1cccc2ccccc12,-6%,?,15%,-41*,1%,-2%
O=S(=O)(c1ccc(Cl)cc1)c1ccccn1,6%,-2%,-11%,3,5%,-15%
CN1C(=O)Cc2cc(S(=O)(=O)CCC(=O)Nc3ccc(OC(F)(F)F)cc3)ccc21,nt,-3%,nt,nt,nt,nt
O=C(C1CCCN(S(=O)(=O)c2ccccc2[N+](=O)[O-])C1)N1CCN(c2ccccc2)CC1 (stereo not given),10%,-21%,-20%,-1,-4%,-8%
Nc1ccc(S(=O)(=O)Nc2cccc3cccnc23)cc1,nt,nt,nt,-4,nt,nt
CC1(OC(=O)CCc2ccccc2)C(=O)C=C2C=C(c3ccc(C#N)cc3)N(CCN3CCOCC3)C=C2C1=O (stereo not given),-3%,?,-7%,-31*!,3%,-3%
N#Cc1ccccc1CSC1=NCCS1,-2%,-20%,-4%,3,4%,-4%
COc1cc(/C=C2\C(=N)N3N=C(S(C)(=O)=O)SC3=NC2=O)cc(OC)c1OCCOc1ccccc1C,4%,?,50µM*,7,10%,?
CC1(C(=O)NS(=O)(=O)c2ccc(F)cc2F)CCN1C(=O)C1(c2ccc(Cl)cc2)CCC1 (stereo not given),-17%,nt,?,nt,-1%,35µM*
CCOC(=O)c1c(N)sc(C(N)=O)c1C,2%,2%,2%,6,9%,-4%
CCCCS(=O)(=O)Nc1ccc2cn[nH]c2c1,1%,-19%,0%,-36*,-7%,-10%
Cc1ccc(NC2=C(Cl)C(=O)c3ccccc3C2=O)cc1,4%,-23%,9%,-22,-15%,12%
Cc1ccc(Cl)cc1N1CCN(C(=O)CCSCc2ccccc2F)CC1,nt,-21%,nt,nt,nt,nt
Cc1cc(C)cc(C(=O)NCc2ccc3c(c2)OCO3)c1,13%,-20%,-9%,-1,17%,4%
CCN(CC)c1ccc2cc(-c3nc(-c4cc(OC)c(OC)c(OC)c4)no3)c(=O)oc2c1,nt,40µM*,nt,nt,nt,nt
CCOC(=O)C1=C(C)OC(=Cc2ccc(OC)cc2)C1=O,-8%,-24%,17%,nt,-3%,-3%
C=CCOc1c(Br)cc(CNc2ccc(NC(=O)C(C)C)c(OC)c2)cc1OCC,-6%,-23%,-20%,-50*,-9%,-5%
O=c1/c(=C\c2cc([N+](=O)[O-])cc([N+](=O)[O-])c2O)sc2nc3ccccc3n12,-8%,?,?,-32*,14%,?
CCOc1cc(/C=C2/SC(=S)NC2=O)ccc1OC(=O)c1ccco1,3%,-23%,35µM*,9,3%,35µM*
SMILES,EPAC1 ag,USP1 inh,EPAC1 antag,FBPA coupling cs,EPAC2 agonist,EPAC2 antagonist
Cc1ccc(N=Cc2c(O)ccc3ccccc23)cc1F,18%,3%,-18%,-47*,-3%,-14%
Cc1ccc(Cn2c(C)c(C(=O)NCC(C)C)sc2=O)cc1,-6%,nt,-5%,nt,-1%,11%
CCOC(=O)c1cc2ccc3ccccc3c2s1,17%,-11%,-12%,-3,-5%,-1%
COc1cccc(C2NC(=S)NC3=C2CCc2ccccc23)c1 (stereo not given),3%,-1%,-2%,-43*,6%,0%
Cc1[nH][nH]c(=O)c1/C=N/N1CCOCC1,-4%,5%,-10%,-3,1%,-13%
CC(C)(C)n1nc2c(c1NC(=O)c1ccc(S(=O)(=O)N3CCCCC3)cc1)CS(=O)C2 (stereo not given),-2%,-17%,4%,5,-1%,-2%
COc1ccc(CNc2nc(-c3ccc(C(=O)N(C)C)cc3)nc3ccccc23)c(OC)c1,nt,nt,nt,-13,nt,nt
Cc1ccc(CN2C(=O)c3ccccc3NC23CCN(Cc2ccccc2)CC3)cc1,10%,-22%,6%,0,8%,-11%
O=C(N/N=C/c1ccc(OC(=O)c2ccccc2Cl)cc1)c1cc(O)cc(O)c1,-4%,-12%,71µM*,-2,24%,-19%
Cc1c(O)nc(SCC(=O)Nc2ccc3c4c(cccc24)CC3)n(-c2ccccc2)c1=O,-3%,-8%,21%,14,0%,-7%
CCOC(=O)c1cnc(-c2ccccc2)[nH]c1=O,6%,3%,0%,-15,15%,2%
COc1ccc(-n2ccc(-c3nn(-c4cccc(C(F)(F)F)c4)ccc3=O)n2)cc1,-11%,-15%,-4%,-7,6%,-1%
Cc1cc(C)c(C(=O)c2cccs2)c(C)c1,3%,-11%,6%,nt,6%,28µM*
CCCCOc1c(Br)cc(/C=N/O)cc1OCC,-10%,?,?,0,-3%,28µM*
O=S(=O)(Oc1ccccc1/C=N/n1cnnc1)c1ccccc1,9%,-2%,-12%,-49*,-18%,-4%
CCN(CC)C(=O)C(=O)c1cc(C)n(-c2ccc(F)cc2)c1C,5%,-16%,-1%,4,1%,-1%
Cc1oc2c(c1C(=O)O)C(=O)c1ccccc1C2=O,-19%,28µM*,-3%,-29,5%,2%
CC(C)Oc1ccc(Cn2c(-c3ccco3)n[nH]c2=S)cc1,7%,1%,-11%,-1,10%,2%
CCOC(=O)c1c(C)nc2sc(C(N)=O)c(N)c2c1-c1ccccc1,-7%,-23%,-3%,1,7.9µM*,-3%
CCOc1cc(C2c3c(oc4ccccc4c3=O)C(=O)N2Cc2ccc(OC)cc2)ccc1O (stereo not given),nt,-22%,nt,nt,nt,nt
Cc1ccc(NC(=O)CSc2nnc(-c3ccco3)c(-c3ccco3)n2)cc1,10%,-17%,-6%,-18,7%,-6%
CCOC(=O)C1CCCCN1Cc1cccc(OCc2ccccc2)c1 (stereo not given),1%,-24%,-1%,2,13%,-11%
Cc1cc(NC(=O)Nc2nnc(N(C)Cc3ccccc3)s2)ccc1Br,nt,32µM*,nt,nt,nt,nt
CCc1ccc(S(=O)(=O)/N=C2\C=C(Nc3cccc(C(=O)O)c3)C(=O)c3ccccc32)cc1,-8%,5.6µM*,?,-44*,4%,?
O=C1N=C2N(CCN3CCCCC3)c3ccccc3N2/C1=C\c1ccc([N+](=O)[O-])s1,-9%,-19%,9%,nt,-1%,0%
